The assay concerns the target T1, Aspartate--tRNA(Asp/Asn) ligase (Mycobacterium tuberculosis (strain ATCC 25618 / H37Rv)) (UniProt P9WFW3).
T1 sequence (whole entry): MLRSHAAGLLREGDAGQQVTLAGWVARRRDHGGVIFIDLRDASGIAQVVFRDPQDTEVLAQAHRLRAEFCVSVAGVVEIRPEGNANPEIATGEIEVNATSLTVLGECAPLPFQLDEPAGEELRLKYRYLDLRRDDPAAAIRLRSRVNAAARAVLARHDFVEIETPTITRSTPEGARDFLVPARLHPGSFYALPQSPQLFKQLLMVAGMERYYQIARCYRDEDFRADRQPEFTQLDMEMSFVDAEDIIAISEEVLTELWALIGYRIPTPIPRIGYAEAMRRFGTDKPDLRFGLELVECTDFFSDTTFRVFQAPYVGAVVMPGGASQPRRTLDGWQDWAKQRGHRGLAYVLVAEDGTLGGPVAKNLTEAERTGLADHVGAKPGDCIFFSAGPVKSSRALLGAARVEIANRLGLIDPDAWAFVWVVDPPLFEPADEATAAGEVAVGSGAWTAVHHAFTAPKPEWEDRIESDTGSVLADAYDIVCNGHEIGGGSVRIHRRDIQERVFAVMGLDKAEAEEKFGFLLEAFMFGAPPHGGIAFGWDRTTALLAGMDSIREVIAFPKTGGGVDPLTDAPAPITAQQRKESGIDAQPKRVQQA
Put plainly: Assay for Asp RNA synthetase-1 from Mycobacterium tuberculosis. The format is functional. On the set-up: scale not given: in the data most compounds retested in dose-response had high values. The following applies: 30 µM.
For `CC(C)c1ccc(C(O)Cn2c(=O)c(C#N)cn(C3CC3)c2=O)cc1` (stereo not given), the Percent Effect came to 2.61%.
`CCn1ccnc1CN1CCC(N(C)Cc2ncc(C)o2)C1` (stereo not given): the Percent Effect was -4.45%.
In the case of `CC1CCN(Cn2nc(-c3ccc(F)cc3)oc2=O)CC1` it was -0.789%.
As to `CCN(CC)C(C(=O)NCc1ccc(N2CCCC2)nc1)C(C)C` (stereo not given), the Percent Effect is -8.76%.
To `Cc1cc(CN(C)Cc2cc3c(cc2OC(F)F)OCO3)on1` belongs 4.16%.
In the case of `CN(Cc1cscn1)C1CCCN(Cc2noc(C3CC3)n2)C1` (stereo not given) it was -2.67%; in that of `CCn1nc(C)c2nnn(CC(=O)Nc3c(C)cccc3C)c(=O)c21`, -2.79%; in that of `CC(C)c1noc(CCCC(=O)N2CCC(Cc3cccnc3)CC2)n1`, -0.0571%.
To `CCn1ccnc1CN1CCN(CC(=O)NC(C)(C#N)C2CC2)CC1` (stereo not given) belongs -4.1%; to `CN(CCCNc1cc(N2CCCC2CO)ncn1)S(C)(=O)=O` (stereo not given), 7.01%; to `O=C(c1cccs1)N1CC[C@H](O)[C@@H]1Cc1ccccc1`, 0.296%.
For the molecule `Cc1ccc(C(=O)N2CCC3(CC2)CC(N2CCCC2)C3)cc1`, the Percent Effect stood at 0.137%.
To `CC(Cn1cccn1)NC(=O)NCc1ccc(S(N)(=O)=O)cc1` (stereo not given) belongs 6.49%; to `COc1ccc(OC)c(C2C3=C(COC3=O)Nc3[nH]nc(C)c32)c1` (stereo not given), -2.76%.
In the case of `Cc1cc(N2CCC(c3nnc(CN(C)C)n3C3CC3)CC2)ccn1` it was 5.21%; in that of `O=C(c1cccs1)N1CCC2(C1)c1ccccc1S(=O)(=O)N2CC1CC1` (stereo not given), -6.49%; in that of `Cn1ncc2c1NC(=O)CC2c1ccc(Cl)cc1Cl` (stereo not given), 5.72%.
For `O=C(Nc1cccc(N2CCCC2)c1)C1CCCN1c1nccs1` (stereo not given), the Percent Effect came out at 1.21%.
In the case of `O=C(CN1CCCC(c2ccc(C(=O)O)cc2)C1)NC1CC1` (stereo not given) it was -1.07%; in that of `Cc1cnc(CN(C)C2CCN(Cc3ccccc3C#N)C2)o1` (stereo not given), -4.54%; in that of `COc1ccc(C(=O)N2CC[C@H](CO)[C@H](O)C2)c(C)c1`, -1.53%.
To `O=C(c1ccc(F)c(Cl)c1)N1C[C@@H]2CC[C@H](C1)N(Cc1ccccc1)C2` belongs 4.06%; to `CCC1CN(C(=O)NCCOc2ccc3c(c2)OCO3)CCO1` (stereo not given), -0.509%.
In the case of `CN(C)c1cc2c(nn1)CCN(C(=O)C1Cc3ccccc3S1)C2` (stereo not given) it was 1.89%; in that of `Cn1cnc2c1CCN(CCCOc1ccc(C#N)cc1)C2`, -4.46%.
For the molecule `Cc1ccc(N2CCN(C(=O)COc3ccccc3)CC2)nn1`, the Percent Effect is -1.15%.
In the case of `COCCn1cc(C(=O)N2CCCC2c2cccc(F)c2)ccc1=O` (stereo not given) it was 0.301%; in that of `CCOc1ccccc1C(CC(=O)Nc1nc(C)cs1)NC(C)=O` (stereo not given), -0.233%.
As for `Cc1ncoc1C(=O)N1C[C@H]2CCC[C@@]2(COCC2CCOCC2)C1`, the Percent Effect was -1.27%.
To `CNS(=O)(=O)c1ccc(C(=O)N2CCCC2c2cnn(C)c2)o1` (stereo not given) belongs -2.58%; to `Oc1cc(CCC2CCCCN2)cc(-c2ccncc2)c1` (stereo not given), 2.44%.
In the case of `CCCC(C)C(=O)N1CCC(n2cccc2C(=O)OC)CC1` (stereo not given) it was 0.787%; in that of `Cc1ccc(-c2cc(C(=O)NC(C)C(=O)N3CCCCC3)on2)cc1` (stereo not given), 2.34%.
To `O=C(CN1CCOC(Cn2cccn2)C1)Nc1nncs1` (stereo not given) belongs -1.58%.
As to `Cc1cc(C(=O)N2CCc3nnc(N(C)C)cc3C2)c(C)n1C1CC1`, the Percent Effect amounted to 0.451%.
In the case of `O=C1CC2(CCN(CC3CC3)C2)CN1c1ccc2c(c1)OCO2` (stereo not given) it was 14.6%; in that of `O=C(c1cnn2c1OCCC2)N1CCN(C/C=C/c2ccccc2)CC1`, 3.28%; in that of `Cc1cnc(Nc2nccnc2C2CCN(C)CC2)s1`, -3.37%.
To `c1ccc(-c2nc(CN3CCCC3Cn3cncn3)cs2)cc1` (stereo not given) belongs 0.143%.
In the case of `N#Cc1cccc(S(=O)(=O)NC(=O)COC2CCCC2)c1` it was 1.85%.

These data come from ChEMBL document CHEMBL3988442, “University of Dundee, Small-Polar-MMV Screening Library” (2021).
